Several values for one entry are separate records, joined by “and”; a condition that tells them apart may be missing. Equal entries are not always repeated. About 1,500 (2.5%) of roughly 59,000 compounds were called active. Entries that show only a call come without a potency. About 10% were inconclusive and are not listed. The call rests on the fitted dose curve; in most records, active means well fitted inhibition curve with a large enough effect; inconclusive means small, poorly fitted or top-dose-only effect; inactive means flat fitted curve, though single readings scatter. This excerpt belongs to a sample that is enriched for actives. Where a structure was tested more than once in an assay, its records may differ in their call.
Each molecule was assayed against N-terminal Xaa-Pro-Lys N-methyltransferase 1 (Homo sapiens) (UniProt Q9BV86) (assay: Primary qHTS for Inhibitors of N-terminal methyltransferase 1 (NTMT1): MTaseGlo Assay). Settings: NTMT1 MTase-Glo SAH luminescence, purified enzyme; series mostly up to 114 µM.
N-terminal Xaa-Pro-Lys N-methyltransferase 1 (Homo sapiens), sequence (Q9BV86 whole entry, looked up): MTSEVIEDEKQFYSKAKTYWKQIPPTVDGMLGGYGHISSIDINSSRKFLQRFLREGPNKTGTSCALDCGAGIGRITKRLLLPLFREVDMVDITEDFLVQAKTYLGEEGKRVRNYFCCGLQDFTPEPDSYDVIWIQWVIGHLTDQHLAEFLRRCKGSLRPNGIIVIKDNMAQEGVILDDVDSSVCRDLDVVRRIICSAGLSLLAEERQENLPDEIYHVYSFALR
From the text: Assay Submitter (PI): Rong Huang Ph.D.
Purdue University, West Lafayette, IN 47907
The N-terminal methytransferase 1 is the first methyltransferase that methylates protein alpha-N-amines and plays an important role in regulating cell mitosis, chromatin interactions and DNA repair. It is observed to be over-expressed in various cancer patient tissues like malignant melanoma and colorectal cancer tissues. Knockdown of NTMT1 in cancer cells causes cell mitotic defects and enhances sensitivity to DNA damaging chemotherapeutics. […] These critical cellular processes in which NTMT1 is implicated, coupled with emerging links to cellular dysfunction, strengthen the inference that NTMT1 is a compelling novel anticancer target. Progress have been made in understanding the molecular properties of NTMT1 and the biological consequences of protein alpha-N-terminal methylation, but there are no specific small molecule probes available for NTMT1 to fully characterize its MTase activity. To address this unmet need, a panel of assay is created and established to enable quantitative high-throughput screening (qHTS) for novel, potent, and selective small molecule NTMT1 inhibitors. Two orthogonal qHTS that use different reagents (ThioGlo vs. MTaseGlo) are developed for primary robotic screening against the NCATS chemical library of more than 400,000 small molecules. Identified inhibitors are reacquired, validated, and further characterized.
MTaseGlo Assay is a luminescence screen that measure the activity of methyltransferases based on the reaction product S-adenosyl homocysteine (SAH). The substrate SAM is converted to SAH upon enzyme activation. MTase-Glo reagent and detection solution convert SAH to ATP and measure the light from the luciferase reaction.
Materials: NTMT1 enzyme, substrate SPKRIA, control peptide RCC1-6 is provided by the Huang laboratory.
SEQUENCE No. (e.g., 1, 2, 3, etc.); […] (e.g., Cells, Incubation, Reagent, etc.); VALUE; DESCRIPTION
1; Enzyme; 3 uL; Dispense enzyme mixture (final concentrations of 125 nM NTMT1 and 100 uM SAM) into Greiner 1536-well white / solid bottom assay plate (Greiner Bio One, Monroe, NC).
2; Compounds; 23 nL; Compounds and controls were transferred via a Kalypsys Pin Tool (Wako USA) equipped with a 1536-slotted pin array (Wako Automation, Richmond, VA)
3; Incubation; 15 min; Incubate at room temperature
4; Substrate; 1 uL; Dispense 1 uL of substrate at final concentration of 1 uM. Buffer solution was dispensed in control wells. The assay plate was covered with metal lids.
5; Incubation; 30 min; Incubate at room temperature, protected from lights.
6; Reagent; 1 uL; Dispensed 5x MTase-Glo detection reagent (R) into the assay plate. The plate was covered with metal lids.
7; Incubation; 30 min; Incubate the assay plates at room temperature in the dark to allow for SAH to be converted to ADP.
8; Reagent; 5 uL; Dispense 5 uL of 1x MTase-Glo Detection Solution (R) to allow for ADP to be converted to ATP which was then detected with a luciferase reaction.
9; Centrifuge; 15 sec; Centrifuge the assay plate for 15 seconds at 1000 RPM.
10; Incubation; 30 min; Assay plates were incubation at room temperature in the dark.
11; Detection; Luminescence; Plates were read on ViewLux detector (PerkinElmer). Data were normalized to no-enzyme (0% activity) and no-inhibitor (DMSO; 100%) controls, and the resulting percent inhibition data were fitted to a 4-parameter Hill equation using GraphPad Prism.
Further: nearly all actives have a fitted effect of over 65% in size.
Potency means the concentration at half of the fitted maximal effect.

**Q.** How did the activity change, negative = inhibition turn out when `COc1cc2c(cc1OC)CN(CCc1ccc(-n3nnc(-c4cc(OC)c(OC)cc4NC(=O)c4cc(=O)c5ccccc5o4)n3)cc1)CC2` was run?
**A.** -7.78% [at 1.07 µM] (inactive)

**Q.** For `O=C(Nc1nnc(-c2ccncc2)s1)Nc1cc(C(F)(F)F)ccc1F`, which Potency is on record?
**A.** inactive

**Q.** For `O=S(=O)(NCCCCCCNS(=O)(=O)c1c(F)cccc1F)c1ccc2c(c1)OCCO2`, which Potency is on record?
**A.** inactive

**Q.** For `COc1cccc(CNc2ccc(S(=O)(=O)Nc3cccs3)cc2)c1O`, which Potency is on record?
**A.** inactive

**Q.** With `CCN(CCCNC(=O)Cn1ncc2c3ccccc3n(C)c2c1=O)Cc1ccccc1` as the molecule, how does the Potency read?
**A.** inactive

**Q.** How did the Potency turn out when `COc1cccc(C(=O)Nc2ccc3oc(-c4ccc5ccccc5c4)nc3c2)c1` was run?
**A.** inactive

**Q.** `O=C(CSc1nnc(-c2cccc([S+](=O)([O-])N3CCCC3)c2)n1-c1ccccc1)Nc1cccc(C(F)(F)F)c1` was tested. Which Potency did it give?
**A.** inactive

**Q.** How did the Potency turn out when `N#Cc1ccccc1CNc1nc2ncc(Br)cc2[nH]1` was run?
**A.** inactive

**Q.** For `COCC1CCCN(C(=O)CC(c2ccc3c(c2)OCO3)c2c(O)cc(OC)cc2OC)C1` (centres undefined), which Potency is on record?
**A.** inactive

**Q.** With `CCOc1cccc(-c2cc(-c3n[nH]c(=O)n3CC)c3ccccc3n2)c1` as the molecule, how does the Potency read?
**A.** inactive

**Q.** Which Potency does the source give for `CC(C)c1ccccc1SC1=NS(=O)(=O)c2ccccc21` here?
**A.** inactive

**Q.** With `Oc1c(Cl)cc(Cl)c(Cl)c1Cc1c(O)c(Cl)cc(Cl)c1Cl` as the molecule, how does the Potency read?
**A.** 31.6 µM (active)

**Q.** Which Potency does the source give for `O=C(Nc1ccc([S+](=O)([O-])Nc2nccs2)cc1)c1ccn[nH]1` here?
**A.** inactive

**Q.** `Cc1cc(C)n2ncc(C(=O)Nc3cccc(C#N)c3)c2n1` was tested. Which Potency did it give?
**A.** inactive

**Q.** For `CC(C)(C)c1nc(-c2cccc(NS(=O)(=O)c3c(F)cccc3F)c2F)c(-c2ccnc(N)n2)s1`, which Potency is on record?
**A.** inactive and 39.8 µM (active)

**Q.** With `Cc1cc2c(s1)c1cnn(Cc3cc(F)c(Cl)cc3Cl)c(=O)c1n2C` as the molecule, how does the Potency read?
**A.** inactive

**Q.** For `CNc1oc(-c2ccc(-c3ccccc3)cc2)nc1C#N`, which Potency is on record?
**A.** inactive

**Q.** With `CCOc1cc2[nH]c(=O)n(Cc3ccc(C(=O)NCCN(CC)CC)cc3)c(=O)c2cc1OCC` as the molecule, how does the Potency read?
**A.** inactive

**Q.** Which Potency does the source give for `Cc1ccc(C(=O)Nc2ccc(S(=O)(=O)Nc3nccs3)cc2)cc1C` here?
**A.** inactive

**Q.** `O=C(OC/C=C/CSc1nnc(-c2cccc3ccccc23)o1)c1ccc(F)cc1` was tested. Which Potency did it give?
**A.** inactive

**Q.** Which Potency does the source give for `O=S(=O)(NCC1CN(S(=O)(=O)c2ccc3c(c2)OCCO3)C1)c1c(F)cccc1F` here?
**A.** inactive

**Q.** Which Potency does the source give for `Cc1ccc(N[S+](=O)([O-])c2cc3c(cc2N[C@@H](C)CO)NC(=O)CC3)cc1N[C@@H](C)CO` here?
**A.** inactive

**Q.** With `CN(C)c1ccc(C(=O)NCC(=O)OC(C(=O)Nc2cc(C(F)(F)F)ccc2Cl)c2ccccc2)cc1` (centres undefined) as the molecule, how does the Potency read?
**A.** inactive

**Q.** For `CC(C)C(=O)Nc1nc2c(s1)CC(C(C)(C)C)CC2` (centres undefined), which Potency is on record?
**A.** 79.4 µM (active)

**Q.** `Nc1ccc2c(=O)n3nc(Nc4ccc5c(c4)CCC5)sc3nc2c1` was tested. Which Potency did it give?
**A.** inactive

**Q.** With `COc1cc(F)c(S(=O)(=O)N2CCCN(S(=O)(=O)c3ccc(N)cc3)CC2)c(F)c1` as the molecule, how does the Potency read?
**A.** inactive

**Q.** How did the Potency turn out when `O=C(Nc1nc(-c2ccccc2)cs1)c1ccccc1-n1cnnn1` was run?
**A.** inactive

**Q.** For `Cc1sc(NC(=O)Cc2ccc3c(c2)OCO3)nc1-c1ccc2c(c1)CCN2`, which Potency is on record?
**A.** inactive

**Q.** With `COc1ccc(NC(=O)c2cnn3c(C)cc(C)nc23)cc1OC` as the molecule, how does the Potency read?
**A.** inactive

**Q.** For `CCC(C(=O)Nc1cccc(Cl)c1C)n1nc(-c2ccc(C)cc2)ccc1=O` (centres undefined), which Potency is on record?
**A.** 79.4 µM (active)

**Q.** `N#Cc1ccc(NC(=O)Nc2nnc(-c3ccncc3)s2)c(Cl)c1` was tested. Which Potency did it give?
**A.** inactive

**Q.** For `CCN(CCCNC(=O)c1cc2c(=O)n(CC)c3ccccc3c2s1)Cc1ccccc1`, which Potency is on record?
**A.** 79.4 µM (active)

**Q.** `CCN(CC)c1ccc(NC(=O)CN(C)Cc2c(O)ccc3ccccc23)cc1` was tested. Which Potency did it give?
**A.** inactive

**Q.** `Cc1cnc(-c2ccccc2C(C)C)nc1NCC1CCN(C)CC1` was tested. Which Potency did it give?
**A.** inactive

**Q.** `CCc1ccc(-c2nn3c(C)nnc3s2)cc1NC(=O)c1ccc(-c2cccc(Cl)c2)o1` was tested. Which Potency did it give?
**A.** inactive

**Q.** `CNc1oc(-c2cccc(Cl)c2Cl)nc1C#N` was tested. Which Potency did it give?
**A.** inactive

**Q.** How did the Potency turn out when `Cc1cc(C)cc(OC(C)C(=O)Nc2nc3c(s2)CCCC3)c1` (centres undefined) was run?
**A.** inactive

**Q.** With `O=C(Cc1ccccc1)Nc1sc2c(c1C(=O)Nc1ccc(Br)cc1)CCC2` as the molecule, how does the Potency read?
**A.** inactive

**Q.** With `NS(=O)(=O)c1ccc(NC(=O)C(=O)Nc2ccc3nc4n(c(=O)c3c2)CCCCC4)cc1` as the molecule, how does the Potency read?
**A.** inactive

**Q.** Which Potency does the source give for `O=c1c2ccccc2nc2sc(Nc3ccc(Oc4ccccc4)cc3)nn12` here?
**A.** inactive

**Q.** `COc1cc(Nc2nc(-c3ccc(OC)c(OC)c3)nc3ccccc23)cc(OC)c1` was tested. Which Potency did it give?
**A.** inactive

**Q.** Which Potency does the source give for `O=C(Nc1ccc(-c2ccc(Cl)c(Cl)c2)cc1)C1=C(O)c2ccccc2S(=O)(=O)N1` here?
**A.** inactive

**Q.** `Cc1cn(CCN2CCN(c3ccccc3-c3cc(C#N)cc(C(=O)NCCCN4CCCC4)c3)CC2)c2ccccc12` was tested. Which Potency did it give?
**A.** 50.1 µM (active)

**Q.** For `O=C(CSc1ncc(CO)n1Cc1ccc(Cl)cc1)NCc1ccc(F)cc1`, which Potency is on record?
**A.** inactive

**Q.** For `CC(=O)Oc1ccccc1C(=O)Nc1ncc([N+](=O)[O-])s1`, which Potency is on record?
**A.** 25.1 µM (active)

**Q.** `Cc1cccc(N2CCN(c3ccc(C(=O)O)cc3NC(=O)c3ccccc3F)CC2C)c1` (centres undefined) was tested. Which Potency did it give?
**A.** 70.8 µM (active)

**Q.** With `CCc1ccc(NC(=O)c2cnn3c(C)cc(-c4ccccc4)nc23)cc1` as the molecule, how does the Potency read?
**A.** inactive

**Q.** Which Potency does the source give for `Cc1cc2c(s1)c1cnn(Cc3c(F)cccc3Cl)c(=O)c1n2C` here?
**A.** inactive

**Q.** Which Potency does the source give for `Nc1ncnc2c1c(I)cn2[C@@H]1C[C@H](N)[C@@H](O)[C@H]1O` here?
**A.** 2.51 µM (active)

**Q.** With `CCOC(=O)c1c(CNCc2ccccc2F)c2sc(C)cc2n1C` as the molecule, how does the Potency read?
**A.** inactive

**Q.** `COc1ccc2c(c1)Cc1sc(NC(=O)c3ccccc3Br)nc1-2` was tested. Which Potency did it give?
**A.** 50.1 µM (active)

**Q.** Which Potency does the source give for `C=CC(=O)Nc1ccc2ncnc(Nc3ccc(OCc4cccc(F)c4)c(Cl)c3)c2c1` here?
**A.** inactive

**Q.** With `COc1ccc(C2Nc3ccccc3C(=O)N2Cc2cccs2)cc1COc1c(C)cccc1C` (centres undefined) as the molecule, how does the Potency read?
**A.** inactive

**Q.** For `COc1ccc(NC(=O)c2cnn3c(-c4ccccc4)cc(C)nc23)cc1`, which Potency is on record?
**A.** inactive

**Q.** Which Potency does the source give for `CCCCc1nn2c(=O)cc(COC(=O)c3cccc(NC(=O)COc4ccccc4)c3)nc2s1` here?
**A.** inactive

**Q.** For `Cc1cc(N[S+](=O)([O-])c2ccc(NC(=O)Cc3ccc(F)c(C(F)(F)F)c3)cc2)no1`, which Potency is on record?
**A.** inactive

**Q.** With `COC(=O)c1ccc(NC(=O)c2cc(-c3ccc(C)c(C)c3)nc3ccccc23)cc1` as the molecule, how does the Potency read?
**A.** inactive

**Q.** Which Potency does the source give for `O=C(CNC(=O)c1ccccc1)OC(C(=O)Nc1cc([N+](=O)[O-])ccc1F)c1ccccc1` (centres undefined) here?
**A.** inactive

**Q.** Which Potency does the source give for `Cc1cc(Nc2cc(CN3CCOCC3)c3nc(C)c(Cc4ccc(Cl)cc4F)n3n2)n[nH]1` here?
**A.** 30.4 µM (active) and 7.08 µM (active) and 11.2 µM (active)
